From PubChem BioAssay AID463173 (ICCB-Longwood Screening Facility, Harvard Medical School, 2010)
Hit rate of the full screen: of about 52,000 compounds, about 4,300 (8.3%) were called active. This excerpt belongs to a sample that is enriched for actives. Unmarked numbers belong to inactive results. No stated cut-off is given here; in the data, active means survival mostly below about 52% (no sharp cut-off); inactive means mostly above about 56%.

System: DeltatarO mutant
Assay: growth inhibition of S. aureus wild type versus tarO mutant, primary screen, teichoic acid synthesis inhibitors, RN4220, OD600 (AID 463173)
Conditions: OD600, 18 h, active compounds read low, screened at 18.75 µg/mL (by protocol)

Compound	survival
COc1ccc(Cc2nnc(NC(=O)c3cccs3)s2)cc1OC	100%
Cc1cc(C)cc(NC(=O)NCc2noc3ccccc23)c1	52%
CCc1ccc(OCC(=O)N(Cc2ccc(Cl)cc2)C2CCS(=O)(=O)C2)cc1 (stereo not drawn)	57% (active)
O=C(c1[nH]c2ccccc2c1Sc1ccc(Cl)cc1)N1CCCCC1	11% (active)
O=C(Nc1ccccc1Cl)c1cc2c(-c3ccccc3)nn(-c3ccccc3)c2s1	56%
COc1ccc(CC(=O)NCc2nc3cccnc3n2Cc2ccccc2)cc1	80%
COc1ccc(-c2noc(CNC(=O)c3ccc(OC)cc3OC)n2)cc1	62% (active)
Cn1cnc(S(=O)(=O)N2CCC(C(=O)NCc3ccc(Cl)cc3)CC2)c1	101%
CS(=O)(=O)N(CC(=O)NCCc1ccccc1)c1cc(C(F)(F)F)ccc1Cl	68%
CC(=O)Nc1ccc(C(=O)CSc2nnc3scc(-c4ccccc4)n23)cc1	89%
CCOc1ccc(NC(=O)Cn2c(=O)n(-c3cccc(OC)c3)c(=O)c3c4c(sc32)CCCC4)cc1	95%
Cc1ccc2c(c1)CC(C)N2S(=O)(=O)c1nnc(NC(=O)c2ccccc2F)s1 (stereo not drawn)	9% (active)
Cc1ccc(CNC(=O)CN2CCN(Cc3ccc(F)cc3Cl)C2=O)cc1	79%
COC(=O)/C(C#N)=C/c1ccc(-c2ccccc2)o1	75%
Cc1ccc2c(CC(=O)Nc3c(C(=O)c4ccc(C)c(F)c4)oc4ccccc34)coc2c1	96%
COc1ccc(C(=O)N(Cc2ccco2)Cc2ccccc2F)cc1Cl	98%
Cc1ccn2c(Nc3c(C)cccc3C)c(-c3ccsc3)nc2c1	35% (active)
CC1CC(C(F)F)n2nc(C(=O)Nc3sc4c(c3C#N)CCC(C(C)(C)C)C4)nc2N1 (stereo not drawn)	103%
CN(Cc1ccc(F)cc1)S(=O)(=O)c1nnc(NC(=O)c2ccccc2Cl)s1	85%
CCOCCc1nn2c(=O)cc(COC(=O)c3ccc(NC(=O)C4CCCCC4)cc3)nc2s1	70%
COc1ccc(S(=O)(=O)NCCSc2nnnn2-c2ccccc2)cc1OC	127%
Cc1cc(NC(=O)CCn2c(=O)c3cccn3c3cccnc32)ccc1Br	102%

Compound	survival
O=C(Nc1nnc(S(=O)(=O)N2CCOCC2)s1)c1cccc(F)c1	80%
Cc1ccc(CN2CCCN(Cc3c(C)cc(C)cc3C)S2(=O)=O)cc1	91%
Cc1ccc(C)c(N2CCN(C(=O)C3CCCN(Cc4nc(-c5cccc(Cl)c5)oc4C)C3)CC2)c1 (stereo not drawn)	78%
COc1ccc(CCNC(=O)c2ccc3c(c2)CCN3S(=O)(=O)c2ccccc2)cc1OC	88%
Cc1coc2cc3oc(=O)c(CC(=O)NCCc4ccccc4)c(C)c3cc12	84%
CC(=O)OC1COC(N2CCc3ccccc32)C(OC(C)=O)C1OC(C)=O (stereo not drawn)	97%
O=C(NCCc1ccc(Cl)cc1)c1ccc(CS(=O)(=O)Cc2ccccc2F)o1	-1% (active)
Cc1ccc(-c2nnn(CC(=O)NC(C)C)n2)cc1	83%
CCOc1ccccc1NC(=O)CSc1ncc2c(n1)-c1ccccc1N(CC)S2(=O)=O	92%
CCN(c1cc(C)cc(C)c1)S(=O)(=O)c1nnc(NC(=O)c2cccc(F)c2)s1	37% (active)
O=C(Nc1ccc(F)c(Cl)c1)C1CCCN(c2ncnc3onc(-c4ccc(F)cc4)c23)C1 (stereo not drawn)	78%
O=C(c1cc(=O)c2cc(Cl)ccc2o1)N(Cc1ccccc1)C1CCS(=O)(=O)C1 (stereo not drawn)	51%
O=c1c(-c2ccc(Cl)cc2)c(C(F)(F)F)oc2c(CN3CCCCC3)c(O)ccc12	134%
CCOc1cccc(NC(=O)C2CC(=O)N(CC)C(=Nc3ccc(F)cc3)S2)c1 (stereo not drawn)	17% (active)
COc1ccc2nc(NC(=O)c3nc(S(=O)(=O)Cc4ccc(C)cc4)ncc3Cl)sc2c1	82%
Cc1ccc(NC(=O)C2CC=CCC2C(=O)N2CCCCC2)cc1 (stereo not drawn)	69%
COC(=O)c1cc2occc2n1CC(=O)Nc1cccc(SC)c1	102%
COc1c(Cl)cc(Cl)cc1/C=C(\C#N)c1nc(-c2ccc(Cl)cc2)cs1	122%
CCNc1nc(Cl)nc(NC2CCCCC2)n1	90%
Cc1ccc(CNC(=O)CSc2nc(=O)[nH]c3c2CCCC3)cc1	76%
N#Cc1ccc(NC(=O)CNCC2CCCCC2)cc1	100%
